About 8,800 targets were measured; listed, in parts, are those with a hit and a random draw of the rest. About 0.5% of all pairs of compound and target were hits.
Compound: Cc1ccc(NC(=O)c2ccc(CN3CC[C@H](N(C)C)C3)c(C(F)(F)F)c2)cc1Nc1nccc(-c2cncnc2)n1 [bafetinib]
Assay: log2 fold change, soluble protein after heating vs DMSO (PISA); higher = thermal stabilisation; K562 lysate, 10 uM; active = over 0.2 and 3.5 SD of the protein, either way, in both replicates (recomputed)
In short: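 K562 pellets were dounce-homogenised in PBS pH 7.4 with 1 mM MgCl2, and the crude extract at 1 mg/mL protein was treated with 10 μM compound for 30 min. Aliquots were heated for 3 min across 48°C-58°C, pooled, and brought to 0.5% NP-40 at 4°C; soluble protein was the supernatant after 21,000xg for 90 min. Soluble protein was quantified by TMTpro 16plex LC-MS/MS with channel sums equalised, and reported as log2 fold change in thermal stability against DMSO controls, with values from duplicates.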

Chain of UniProt Q96G46 (Q96G46 whole entry, looked up): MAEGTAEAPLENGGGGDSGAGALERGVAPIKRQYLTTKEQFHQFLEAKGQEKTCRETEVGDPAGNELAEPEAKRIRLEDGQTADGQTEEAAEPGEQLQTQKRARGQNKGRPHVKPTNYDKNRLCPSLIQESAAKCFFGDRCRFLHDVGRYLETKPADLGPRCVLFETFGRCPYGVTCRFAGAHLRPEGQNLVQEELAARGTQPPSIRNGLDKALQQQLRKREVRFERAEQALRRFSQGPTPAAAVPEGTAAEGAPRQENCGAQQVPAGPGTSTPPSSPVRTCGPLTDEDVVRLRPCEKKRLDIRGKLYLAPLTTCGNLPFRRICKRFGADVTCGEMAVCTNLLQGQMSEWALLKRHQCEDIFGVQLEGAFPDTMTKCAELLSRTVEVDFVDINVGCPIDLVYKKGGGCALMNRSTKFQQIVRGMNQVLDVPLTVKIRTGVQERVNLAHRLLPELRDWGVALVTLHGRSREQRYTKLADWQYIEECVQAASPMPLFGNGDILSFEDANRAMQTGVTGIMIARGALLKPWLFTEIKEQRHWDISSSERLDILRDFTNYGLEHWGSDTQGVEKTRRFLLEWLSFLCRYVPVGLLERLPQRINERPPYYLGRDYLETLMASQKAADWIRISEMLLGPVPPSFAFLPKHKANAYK
Chain of UniProt Q9NX74 (Q9NX74 whole entry, looked up): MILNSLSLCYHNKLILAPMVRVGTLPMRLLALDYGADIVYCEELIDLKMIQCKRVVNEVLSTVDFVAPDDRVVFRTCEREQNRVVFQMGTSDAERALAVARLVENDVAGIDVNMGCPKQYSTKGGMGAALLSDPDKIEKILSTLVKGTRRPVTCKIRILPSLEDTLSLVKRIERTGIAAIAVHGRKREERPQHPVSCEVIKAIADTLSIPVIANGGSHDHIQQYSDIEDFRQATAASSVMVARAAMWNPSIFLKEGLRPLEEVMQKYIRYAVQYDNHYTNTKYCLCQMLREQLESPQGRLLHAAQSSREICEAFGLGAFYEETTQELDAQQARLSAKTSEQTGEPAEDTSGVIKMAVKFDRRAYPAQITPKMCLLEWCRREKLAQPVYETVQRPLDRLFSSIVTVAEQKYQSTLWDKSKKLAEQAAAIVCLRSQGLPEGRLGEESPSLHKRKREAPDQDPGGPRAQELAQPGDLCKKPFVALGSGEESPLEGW
Chain of UniProt A6NHQ2 (A6NHQ2 whole entry, looked up): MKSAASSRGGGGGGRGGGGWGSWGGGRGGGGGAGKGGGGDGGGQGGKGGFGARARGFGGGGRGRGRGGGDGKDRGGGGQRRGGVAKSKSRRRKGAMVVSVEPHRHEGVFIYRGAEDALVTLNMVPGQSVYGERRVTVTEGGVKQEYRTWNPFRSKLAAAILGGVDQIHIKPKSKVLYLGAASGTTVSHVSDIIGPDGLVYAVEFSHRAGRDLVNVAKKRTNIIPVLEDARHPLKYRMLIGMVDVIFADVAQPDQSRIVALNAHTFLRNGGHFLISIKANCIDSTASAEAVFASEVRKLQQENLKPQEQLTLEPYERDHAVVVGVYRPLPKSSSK
Chain of UniProt Q9NZN4 (Q9NZN4 whole entry, looked up): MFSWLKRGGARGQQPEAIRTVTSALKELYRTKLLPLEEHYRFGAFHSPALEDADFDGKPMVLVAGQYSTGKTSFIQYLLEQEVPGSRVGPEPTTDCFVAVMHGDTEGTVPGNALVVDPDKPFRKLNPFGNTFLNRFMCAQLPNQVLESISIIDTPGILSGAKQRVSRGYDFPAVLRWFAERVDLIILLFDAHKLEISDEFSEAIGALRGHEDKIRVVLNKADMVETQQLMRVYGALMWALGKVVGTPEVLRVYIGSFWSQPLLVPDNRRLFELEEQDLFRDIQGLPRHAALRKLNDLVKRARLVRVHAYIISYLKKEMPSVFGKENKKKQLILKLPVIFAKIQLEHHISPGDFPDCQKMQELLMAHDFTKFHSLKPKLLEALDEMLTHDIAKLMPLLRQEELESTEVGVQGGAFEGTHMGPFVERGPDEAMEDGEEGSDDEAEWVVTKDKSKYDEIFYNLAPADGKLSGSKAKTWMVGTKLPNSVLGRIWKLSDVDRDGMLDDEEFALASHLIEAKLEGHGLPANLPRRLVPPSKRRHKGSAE
Chain of UniProt P54852 (P54852 whole entry, looked up): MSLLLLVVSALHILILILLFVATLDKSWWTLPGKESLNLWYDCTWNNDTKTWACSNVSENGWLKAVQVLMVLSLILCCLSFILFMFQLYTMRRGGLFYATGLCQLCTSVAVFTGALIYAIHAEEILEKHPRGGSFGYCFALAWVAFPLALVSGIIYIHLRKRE
Chain of UniProt Q8N6R0 (Q8N6R0 whole entry, looked up): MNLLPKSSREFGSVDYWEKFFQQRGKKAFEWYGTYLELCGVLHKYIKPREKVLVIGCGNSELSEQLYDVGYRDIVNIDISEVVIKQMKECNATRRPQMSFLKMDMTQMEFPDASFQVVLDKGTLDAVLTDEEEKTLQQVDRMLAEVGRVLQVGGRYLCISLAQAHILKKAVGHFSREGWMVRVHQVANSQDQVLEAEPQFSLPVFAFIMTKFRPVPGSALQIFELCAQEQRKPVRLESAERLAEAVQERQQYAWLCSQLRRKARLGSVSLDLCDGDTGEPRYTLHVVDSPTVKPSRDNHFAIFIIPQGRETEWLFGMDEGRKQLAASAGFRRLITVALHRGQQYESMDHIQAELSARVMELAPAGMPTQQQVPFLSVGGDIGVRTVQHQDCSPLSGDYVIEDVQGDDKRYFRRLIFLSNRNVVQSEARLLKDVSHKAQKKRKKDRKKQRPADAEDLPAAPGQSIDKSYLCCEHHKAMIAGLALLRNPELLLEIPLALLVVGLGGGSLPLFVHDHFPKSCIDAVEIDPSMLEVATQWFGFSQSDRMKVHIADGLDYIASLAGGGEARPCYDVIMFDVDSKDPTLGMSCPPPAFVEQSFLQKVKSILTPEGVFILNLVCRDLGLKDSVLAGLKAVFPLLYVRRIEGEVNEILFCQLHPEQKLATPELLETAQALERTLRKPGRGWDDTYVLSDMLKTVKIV
Chain of UniProt Q9NPA8 (Q9NPA8 whole entry, looked up): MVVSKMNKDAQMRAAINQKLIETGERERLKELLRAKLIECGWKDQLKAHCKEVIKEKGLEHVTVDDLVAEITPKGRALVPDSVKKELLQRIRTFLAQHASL
Chain of UniProt P22830 (P22830 whole entry, looked up): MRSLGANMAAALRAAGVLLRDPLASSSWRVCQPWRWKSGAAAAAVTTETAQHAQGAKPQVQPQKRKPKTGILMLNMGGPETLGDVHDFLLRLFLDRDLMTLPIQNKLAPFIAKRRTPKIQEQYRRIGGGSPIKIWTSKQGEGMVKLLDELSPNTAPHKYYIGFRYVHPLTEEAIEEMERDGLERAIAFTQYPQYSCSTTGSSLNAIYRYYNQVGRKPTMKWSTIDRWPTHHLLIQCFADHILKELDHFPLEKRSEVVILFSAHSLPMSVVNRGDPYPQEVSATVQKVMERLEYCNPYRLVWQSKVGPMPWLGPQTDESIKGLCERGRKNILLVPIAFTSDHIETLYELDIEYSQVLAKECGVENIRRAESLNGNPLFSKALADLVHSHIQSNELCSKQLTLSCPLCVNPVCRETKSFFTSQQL
Chain of UniProt Q96RT1 (Q96RT1 whole entry, looked up): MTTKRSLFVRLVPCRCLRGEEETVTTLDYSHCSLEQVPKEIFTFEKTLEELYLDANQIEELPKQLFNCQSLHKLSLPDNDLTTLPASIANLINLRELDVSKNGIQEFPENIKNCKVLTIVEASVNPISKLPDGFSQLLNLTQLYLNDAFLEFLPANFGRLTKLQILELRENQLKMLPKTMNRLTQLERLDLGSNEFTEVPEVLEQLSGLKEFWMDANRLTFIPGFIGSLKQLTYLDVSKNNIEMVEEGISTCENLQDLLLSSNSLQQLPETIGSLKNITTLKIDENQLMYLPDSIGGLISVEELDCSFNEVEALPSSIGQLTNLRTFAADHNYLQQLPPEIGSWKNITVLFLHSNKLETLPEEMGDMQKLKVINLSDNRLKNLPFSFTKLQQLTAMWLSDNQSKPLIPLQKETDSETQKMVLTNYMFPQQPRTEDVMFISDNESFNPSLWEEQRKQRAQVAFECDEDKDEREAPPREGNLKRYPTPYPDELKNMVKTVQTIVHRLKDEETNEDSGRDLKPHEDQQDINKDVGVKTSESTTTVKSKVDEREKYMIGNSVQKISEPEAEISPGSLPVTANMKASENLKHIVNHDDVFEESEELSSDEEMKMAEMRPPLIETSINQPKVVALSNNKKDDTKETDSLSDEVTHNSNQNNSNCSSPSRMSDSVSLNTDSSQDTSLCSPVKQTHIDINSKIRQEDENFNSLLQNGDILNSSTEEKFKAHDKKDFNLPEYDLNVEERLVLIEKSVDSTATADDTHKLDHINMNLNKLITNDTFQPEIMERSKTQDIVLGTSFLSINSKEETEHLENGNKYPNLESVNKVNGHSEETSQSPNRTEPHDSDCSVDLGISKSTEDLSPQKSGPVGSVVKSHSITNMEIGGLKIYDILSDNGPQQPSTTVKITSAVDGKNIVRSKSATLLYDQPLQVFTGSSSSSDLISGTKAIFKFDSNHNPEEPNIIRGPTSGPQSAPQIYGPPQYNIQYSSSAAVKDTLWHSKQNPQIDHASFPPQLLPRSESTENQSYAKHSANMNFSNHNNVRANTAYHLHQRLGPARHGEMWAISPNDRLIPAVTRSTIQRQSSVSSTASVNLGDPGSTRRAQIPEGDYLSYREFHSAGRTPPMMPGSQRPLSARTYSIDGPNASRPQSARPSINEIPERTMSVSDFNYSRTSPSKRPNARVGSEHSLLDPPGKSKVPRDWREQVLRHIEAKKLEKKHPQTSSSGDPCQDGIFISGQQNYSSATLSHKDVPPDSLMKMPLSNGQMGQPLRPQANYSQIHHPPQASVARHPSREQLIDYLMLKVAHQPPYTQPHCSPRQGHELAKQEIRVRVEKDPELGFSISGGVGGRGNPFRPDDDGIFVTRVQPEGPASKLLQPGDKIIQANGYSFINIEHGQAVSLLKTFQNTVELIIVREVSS
Chain of UniProt P62942 (P62942 whole entry, looked up): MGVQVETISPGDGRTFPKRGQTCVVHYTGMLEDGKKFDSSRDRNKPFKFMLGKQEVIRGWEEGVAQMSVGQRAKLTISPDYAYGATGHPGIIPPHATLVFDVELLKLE

log2 fold change, inactive:
FARSA (UniProt Q9Y285) -0.075
FECH isoform 2 (UniProt P22830) 0.557
EBP (UniProt Q15125) -0.011
EP300 (UniProt Q09472) 0.044
EP400 isoform 5 (UniProt Q96L91) -0.053
ESRRA (UniProt P11474) 0.052
DUS2 (UniProt Q9NX74) -0.017
GCLM (UniProt P48507) 0.003
GGT7 (UniProt Q9UJ14) -0.09
EMP3 (UniProt P54852) -0.019
FANCI (UniProt Q9NVI1) -0.032
FAM118B (UniProt Q9BPY3) 0.008
GFPT1 (UniProt Q06210) -0.031
FKBP1A (UniProt P62942) -0.111
EDARADD (UniProt Q8WWZ3) 0
FIBP (UniProt O43427) -0.025
EHD2 (UniProt Q9NZN4) -0.063
FADS1, A0A0A0MR51 0.027
GALNT2 (UniProt Q10471) -0.002
FASTKD5 (UniProt Q7L8L6) 0.169
FBLL1 (UniProt A6NHQ2) -0.075
DTWD1 (UniProt Q8N5C7) 0.002
GGA2 (UniProt Q9UJY4) -0.046
FYB1 isoform 3 (UniProt O15117) -0.062
DYRK1A (UniProt Q13627) -0.028
DUS3L (UniProt Q96G46) 0.093
ERI1 (UniProt Q8IV48) 0.04
FBXO9 (UniProt Q9UK97) 0
ERBIN isoform 8 (UniProt Q96RT1) -0.002
ENY2 (UniProt Q9NPA8) -0.07
EEF1AKNMT (UniProt Q8N6R0) -0.014
EEF1A1, A0A087WVQ9 0.068
ETHE1 (UniProt O95571) 0.038
FBXO22 (UniProt Q8NEZ5) -0.049
FASTKD2 (UniProt Q9NYY8) -0.028
FBXO30 (UniProt Q8TB52) 0.032

— the supplement of paper PMC10849652
